“And” between values parts separate entries of the source, which are not always exact repeats. Identical values can stand only once. The campaign covered roughly 5,500 compounds. About 2,000 (36%) were called active. Inconclusive results (about 18%) are left out. Cut-off read from the data, not from the text of the source: active = normalized growth mostly below about 0.91 (no sharp cut-off); inconclusive = no clear call, values can overlap the other calls; inactive = mostly above about 0.92. This is one part of the list.
Assay: chemical genetic growth profiling, strain panel (AID 1159580);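 note: tested at 20 µM; growth read once vehicle control cultures reached saturation at 30 °C; 1 = growth at the plate median or of vehicle wells; lower values mean less growth of the strain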
Conditions: S. cerevisiae deletion strains, growth OD

Measured: normalized growth

CC(C)OC(=O)C(C)(C)Oc1ccc(C(=O)c2ccc(Cl)cc2)cc1
active: locus YDR162C, strain NBP2, hits give low values 0.671 | locus YGR229C, strain SMI1, hits give low values 0.763
inactive: locus YAL013W, strain DEP1, hits give low values 1.01 | locus YAL021C, strain ccr4, hits give low values 1 | locus YAL026C, strain drs2, hits give low values 0.976 | locus YAL030W, strain snc1, hits give low values 0.971 | locus YAL040C, strain CLN3, hits give low values 1.08 | locus YBL061C, strain skt5, hits give low values 0.966 | locus YBR009C, strain hhf1, hits give low values 0.949 | locus YBR021W, strain FUR4, hits give low values 0.976 | locus YBR023C, strain chs3, hits give low values 0.97 | locus YBR171W, strain sec66, hits give low values 0.965 | locus YBR229C, strain ROT2, hits give low values 1 | locus YBR231C, strain swc5, hits give low values 0.969 | locus YBR279W, strain paf1, hits give low values 0.973 | locus YCL011C, strain gbp2, hits give low values 0.954 | locus YCL016C, strain dcc1, hits give low values 0.975 | locus YCL029C, strain bik1, hits give low values 1.01 | locus YCL061C, strain MRC1 (second series), hits give low values 0.982 | locus YCL061C, strain MRC1, hits give low values 0.981 | locus YCL069W, strain vba3, hits give low values 0.978 | locus YCR088W, strain abp1, hits give low values 0.977 | locus YDL005C, strain med2, hits give low values 0.961 | locus YDL035C, strain GPR1, hits give low values 0.942 | locus YDL040C, strain nat1, hits give low values 0.966 | locus YDL074C, strain BRE1, hits give low values 0.931 | locus YDL101C, strain DUN1, hits give low values 1.01 | locus YDL134C, strain PPH21, hits give low values 0.995 | locus YDL185W, strain tfp1, hits give low values 0.995 | locus YDL192W, strain arf1, hits give low values 0.987 | locus YDR001C, strain nth1, hits give low values 0.971 | locus YDR069C, strain doa4, hits give low values 0.975 | locus YDR101C, strain arx1, hits give low values 0.987 | locus YDR137W, strain rgp1, hits give low values 0.943 | locus YDR150W, strain NUM1, hits give low values 1.01 | locus YDR159W, strain sac3, hits give low values 0.982 | locus YDR195W, strain ref2 0.982 | locus YDR297W, strain sur2, hits give low values 0.976 | locus YDR318W, strain mcm21, hits give low values 0.969 | locus YDR334W, strain swr1, hits give low values 0.976 | locus YDR335W, strain msn5, hits give low values 0.977 | locus YDR363W, strain ESC2, hits give low values 0.969 | locus YDR388W, hits give low values 0.983 | locus YDR392W, strain spt3, hits give low values 0.923 | locus YDR502C, strain sam2, hits give low values 0.979 | locus YEL003W, strain gim4, hits give low values 0.979 | locus YEL037C, strain rad23, hits give low values 1.01 | locus YEL061C, strain CIN8 (second series), hits give low values 0.963 | locus YEL061C, strain CIN8, hits give low values 1.01 | locus YER002W, strain NOP16, hits give low values 1 | locus YER015W, strain faa2, hits give low values 0.967 | locus YER016W, strain bim1, hits give low values 0.978 | locus YER110C, hits give low values 0.998 | locus YER111C, strain swi4, hits give low values 0.961 | locus YER155C, strain BEM2 (second series), hits give low values 0.977 | locus YER155C, strain BEM2, hits give low values 1 | locus YER167W, strain BCK2, hits give low values 0.987 | locus YFR010W, strain ubp6, hits give low values 0.964 | locus YGL078C, strain dbp3, hits give low values 0.991 | locus YGL086W, strain mad1, hits give low values 0.979 | locus YGL167C, strain pmr1, hits give low values 0.957 | locus YGL173C, strain kem1, hits give low values 0.977 | locus YGL227W, strain vid30, hits give low values 0.967 | locus YGL240W, strain doc1, hits give low values 0.991 | locus YGL248W, strain PDE1, hits give low values 0.969 | locus YGL253W, strain hxk2, hits give low values 0.972 | locus YGR078C, strain PAC10, hits give low values 0.944 and 0.983 | locus YGR135W, strain pre9, hits give low values 0.987 | locus YGR252W, strain gcn5, hits give low values 0.995 | locus YHR013C, strain ard1, hits give low values 0.963 | locus YHR027C, strain rpn1, hits give low values 0.986 | locus YHR030C, strain SLT2, hits give low values 0.989 and 0.966 | locus YHR079C, strain IRE1 (second series), hits give low values 0.987 | locus YHR079C, strain IRE1, hits give low values 0.952 | locus YHR094C, strain hxt1, hits give low values 0.977 | locus YHR129C, strain ARP1, hits give low values 1 | locus YHR142W, strain chs7, hits give low values 0.966 | locus YHR200W, strain rpn10, hits give low values 0.995 | locus YIL066C, strain RNR3, hits give low values 0.971 | locus YIL073C, strain SPO22, hits give low values 0.741 | locus YIL125W, strain kgd1, hits give low values 0.991 | locus YIR030C, strain dcg1, hits give low values 0.983 | locus YJL092W, strain hpr5, hits give low values 0.975 | locus YJL095W, strain BCK1 (second series), hits give low values 0.981 | locus YJL095W, strain BCK1, hits give low values 0.971 and 0.954 | locus YJL115W, strain asf1, hits give low values 0.972 | locus YJL129C, strain trk1, hits give low values 0.893 | locus YJL134W, strain LCB3, hits give low values 1 | locus YJL154C, strain vps35, hits give low values 0.973 | locus YJL164C, strain tpk1, hits give low values 0.964 | locus YJL166W, strain qcr8, hits give low values 0.955 | locus YJL168C, strain set2, hits give low values 0.983 | locus YJL187C, strain SWE1 (second series), hits give low values 1 | locus YJL187C, strain SWE1, hits give low values 0.97 | locus YJR043C, strain POL32, hits give low values 1.01 | locus YJR066W, strain TOR1, hits give low values 0.873
